# Reference: PubChem BioAssay (NCATS)
# Records with an inconclusive call do not appear. Activity calls are given as the source filed them. Unless noted, calls follow the shape of the dose curve; as a rule, active = well fitted inhibition curve with a large enough effect; inconclusive = small, poorly fitted or top-dose-only effect; inactive = flat fitted curve, though single readings scatter.
# Experiments:
# [1] = qHTS drug screen for cell cycle checkpoint inhibitors in PARPi-resistant BRCA-mutant ovarian cancer cell lines. (AID 1963452; calls by dose curve; also: potency is read from the fitted curve at half-maximal effect); conditions: PEO1/OlaR viability, CellTiter-Glo luminescence, 96 h; for Z-AUC: stronger effect = lower value
# Outline: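 PEO1, PEO4 and PEO1/OlaR ovarian cancer cells, 600 per well, exposed 96 h at 37C to a dilution series. Viability read by CellTiter-Glo luminescence, normalized to DMSO and empty wells; activity summarized as Z-AUC.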
# [2] = qHTS profiling for inhibitors of Plasmodium falciparum proliferation (AID 504749); also: nearly all actives have a fitted effect of over 60% in size; also: potency is read from the fitted curve at half-maximal effect;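 as to activity, negative = inhibition: 0% = DMSO vehicle and full inhibition = artemisinin control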; conditions: P. falciparum in erythrocytes, SYBR Green DNA, 72 h
# Outline: (§1)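 Infected RBCs, 0.3% parasitemia/2.5% Hct final; cpd 72 h, 37 C, 5% CO2; lysis buffer with saponin/triton/SYBR Green I, o/n RT dark; FI 485/535; norm. to artemisinin (0.29 uM) and DMSO.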
# 3D7 = assay: as above; conditions: P. falciparum in erythrocytes, SYBR Green DNA, 72 h; series mostly up to 28.7 µM
# Outline: as §1
# [3] = qHTS for identification of novel therapeutic agents for treatment of microphthalmiaassociated transcription factor (MiT) renal cell carcinoma (RCC) (AID 1963991); conditions: CellTiter-Glo, 48 h, stronger effect = lower value
# Outline: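 Viability of three TFE3-fusion renal carcinoma lines measured by CellTiter-Glo after 48 h treatment with each of 1912 compounds at 11 concentrations. Responses scaled between DMSO (100%) and empty wells (0%) before curve fitting.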
# [4] = measured here: PEO1 parental Z-AUC
# [5] = at 28.7 µM (top of the series), parasite line A
# [6] = at 28.7 µM (top of the series), parasite line B
# [7] = TFE3-RCC UOK109 viability, measured here: UOK109 Z-AUC
# [8] = TFE3-RCC viability, measured here: UOK124 Z-AUC
# [9] = TFE3-RCC viability, measured here: UOK145 Z-AUC
# [10] = at 12.8 µM (top of the series), parasite line A
# [11] = at 12.8 µM (top of the series), parasite line B
smiles,measurement,setting,value
O=c1cc(O)c(Cl)c[nH]1,Z-AUC,[1],1.39 (inactive)
same,Z-AUC,[1]; [4],1.19
same,Z-AUC,[1]; measured here: PEO4 Z-AUC,1.11
same,"activity, negative = inhibition",[2]; [5],-6.01% (inactive)
same,"activity, negative = inhibition",[2]; [6],8.72% (inactive)
same,Potency,3D7,inactive
COc1cc([C@@H]2c3cc4c(cc3[C@H](O)[C@H]3COC(=O)[C@H]23)OCO4)cc(OC)c1OC,Potency,[1],0.0174 µM (active)
same,Z-AUC,[1]; [4],-1.81
same,Z-AUC,[1]; measured here: PEO4 Z-AUC,-1.94
same,Potency,[2]; parasite line A,8.91 µM (active)
same,Potency,[2]; parasite line B,8.91 µM (active)
same,Potency,3D7,2.24 µM (active)
CCn1cc(C(=O)O)c(=O)c2cc(F)c(N3CCN(C)CC3)cc21,Z-AUC,[1],1.22 (inactive)
same,Z-AUC,[1]; [4],0.931
same,Z-AUC,[1]; measured here: PEO4 Z-AUC,1.07
same,z-score,[3]; [7],0.77
same,z-score,[3]; [8],0.298
same,z-score,[3]; [9],0.753
same,"activity, negative = inhibition",[2]; [6],-21.5% (inactive)
same,Potency,3D7,inactive
CCN(CC)CC#CCOC(=O)C(O)(c1ccccc1)C1CCCCC1 (centres undefined),z-score,[3]; [7],0.714
same,z-score,[3]; [8],0.353
same,z-score,[3]; [9],0.607
O=c1oc2c(O)c(O)cc3c(=O)oc4c(O)c(O)cc1c4c23,Z-AUC,[1],0.559 (inactive)
same,Z-AUC,[1]; [4],0.754
same,Z-AUC,[1]; measured here: PEO4 Z-AUC,0.513
same,z-score,[3]; [7],1.02
same,z-score,[3]; [8],0.807
same,z-score,[3]; [9],0.717
same,Potency,3D7,1 µM (active)
CC(C)(Sc1cc(C(C)(C)C)c(O)c(C(C)(C)C)c1)Sc1cc(C(C)(C)C)c(O)c(C(C)(C)C)c1,Z-AUC,[1],0.926 (inactive)
same,Z-AUC,[1]; [4],1.36
same,Z-AUC,[1]; measured here: PEO4 Z-AUC,1.09
same,"activity, negative = inhibition",[2]; [10],6.04% (inactive)
same,"activity, negative = inhibition",[2]; [11],8.09% (inactive)
same,Potency,3D7,3.55 µM (active)
CCCCCCNC(=O)n1cc(F)c(=O)[nH]c1=O,Z-AUC,[1],1.08 (inactive)
same,Z-AUC,[1]; [4],0.601
same,Z-AUC,[1]; measured here: PEO4 Z-AUC,0.733
same,Potency,3D7,4.47 µM (active)
CC1=CC(=O)c2ccccc2C1=O,Z-AUC,[1],0.899 (inactive)
same,Z-AUC,[1]; [4],0.394
same,Z-AUC,[1]; measured here: PEO4 Z-AUC,0.252
same,"activity, negative = inhibition",[2]; [5],-6.5% (inactive)
same,"activity, negative = inhibition",[2]; [6],-23% (inactive)
same,Potency,3D7,7.08 µM (active)
CCCCOc1ccc(CC(=O)NO)cc1,Z-AUC,[1],-0.866 (inactive)
same,Z-AUC,[1]; [4],-0.714
same,Z-AUC,[1]; measured here: PEO4 Z-AUC,-0.748
same,Potency,[2]; parasite line A,1.12 µM (active)
same,Potency,3D7,0.562 µM (active)
S=P(N1CC1)(N1CC1)N1CC1,Z-AUC,[1],0.79 (inactive)
same,Z-AUC,[1]; [4],1.48
same,Z-AUC,[1]; measured here: PEO4 Z-AUC,1.59
same,"activity, negative = inhibition",[2]; [5],-0.685% (inactive)
same,"activity, negative = inhibition",[2]; [6],-0.221% (inactive)
same,Potency,3D7,inactive
Cc1cccc(N(C)C(=S)Oc2ccc3ccccc3c2)c1,Z-AUC,[1],0.688 (inactive)
same,Z-AUC,[1]; [4],0.339
same,Z-AUC,[1]; measured here: PEO4 Z-AUC,0.795
same,"activity, negative = inhibition",[2]; [10],-2.31% (inactive)
same,"activity, negative = inhibition",[2]; [11],0.272% (inactive)
same,Potency,3D7,inactive
N=C(N)c1ccc(OCCCCCOc2ccc(C(=N)N)cc2)cc1,Z-AUC,[1],0.0445 (inactive)
same,Z-AUC,[1]; [4],-0.0701
same,Z-AUC,[1]; measured here: PEO4 Z-AUC,0.016
same,Potency,[2]; parasite line A,1 µM (active)
same,Potency,[2]; parasite line B,2.24 µM (active)
same,Potency,3D7,1.58 µM (active)
CCCc1nc(C)c2c(=O)[nH]c(-c3cc(S(=O)(=O)N4CCN(CC)CC4)ccc3OCC)nn12,Z-AUC,[1],1.15 (inactive)
same,Z-AUC,[1]; [4],0.477
same,Z-AUC,[1]; measured here: PEO4 Z-AUC,0.621
same,"activity, negative = inhibition",[2]; [5],-13.4% (inactive)
same,"activity, negative = inhibition",[2]; [6],-10.2% (inactive)
same,Potency,3D7,inactive
CC(=O)Oc1ccccc1C(=O)Nc1ncc([N+](=O)[O-])s1,Z-AUC,[1],0.99 (inactive)
same,Z-AUC,[1]; [4],0.864
same,Z-AUC,[1]; measured here: PEO4 Z-AUC,0.834
same,"activity, negative = inhibition",[2]; [5],1.42% (inactive)
same,"activity, negative = inhibition",[2]; [6],8% (inactive)
CC(C)Cn1cnc2c(N)nc3ccccc3c21,Z-AUC,[1],-0.974 (inactive)
same,Z-AUC,[1]; [4],-0.536
same,Z-AUC,[1]; measured here: PEO4 Z-AUC,-1.36
same,"activity, negative = inhibition",[2]; [6],-10.9% (inactive)
same,Potency,3D7,inactive
CCc1c2c(nc3ccc(OC(=O)N4CCC(N5CCCCC5)CC4)cc13)-c1cc3c(c(=O)n1C2)COC(=O)[C@]3(O)CC,Potency,[1],0.0309 µM (active)
same,Z-AUC,[1]; [4],-2.61
same,Z-AUC,[1]; measured here: PEO4 Z-AUC,-1.83
same,"activity, negative = inhibition",[2]; [5],-1.15% (inactive)
same,Potency,3D7,inactive
COc1cc(NCc2ccc3nc(N)nc(N)c3c2C)cc(OC)c1OC,Z-AUC,[1],0.262 (inactive)
same,Z-AUC,[1]; [4],0.153
same,Z-AUC,[1]; measured here: PEO4 Z-AUC,-0.254
same,Potency,[2]; parasite line A,0.0035 µM (active)
same,Potency,[2]; parasite line B,0.0071 µM (active)
same,Potency,3D7,0.0063 µM (active)
CC1CC2C3CCC4=CC(=O)C=C[C@]4(C)[C@@]3(F)[C@@H](O)C[C@]2(C)[C@@]1(O)C(=O)CO (some centres undefined),z-score,[3]; [7],0.936
same,z-score,[3]; [8],0.693
same,z-score,[3]; [9],0.527
COc1ccc(-c2ccc3cc(C(=O)O)ccc3c2)cc1C12CC3CC(CC(C3)C1)C2,Z-AUC,[1],0.117 (inactive)
same,Z-AUC,[1]; [4],-0.0792
same,Z-AUC,[1]; measured here: PEO4 Z-AUC,-0.489
same,"activity, negative = inhibition",[2]; [5],6.34% (inactive)
same,"activity, negative = inhibition",[2]; [6],6.13% (inactive)
same,Potency,3D7,inactive
Nc1nc(N)c2nc(CNc3ccc(C(=O)NC(CCC(=O)O)C(=O)O)cc3)cnc2n1 (centres undefined),Z-AUC,[1],0.0258 (inactive)
same,Z-AUC,[1]; [4],0.192
same,Z-AUC,[1]; measured here: PEO4 Z-AUC,1.1
same,"activity, negative = inhibition",[2]; [5],3.54% (inactive)
same,"activity, negative = inhibition",[2]; [6],-5.01% (inactive)
same,Potency,3D7,inactive
CCc1cc(C(N)=S)ccn1,Z-AUC,[1],0.368 (inactive)
same,Z-AUC,[1]; [4],-0.0543
same,Z-AUC,[1]; measured here: PEO4 Z-AUC,-0.17
same,"activity, negative = inhibition",[2]; [5],-0.167% (inactive)
same,"activity, negative = inhibition",[2]; [6],3.61% (inactive)
same,Potency,3D7,inactive
COC(=O)Nc1nc2ccc(C(=O)c3ccccc3)cc2[nH]1,Potency,[1],0.436 µM (active)
same,Z-AUC,[1]; [4],-1.51
same,Z-AUC,[1]; measured here: PEO4 Z-AUC,-1.61
same,"activity, negative = inhibition",[2]; [10],5.97% (inactive)
same,"activity, negative = inhibition",[2]; [11],9.61% (inactive)
same,Potency,3D7,inactive
Oc1c(Cl)cc(Cl)c2cccnc12,Z-AUC,[1],0.201 (inactive)
same,Z-AUC,[1]; [4],-0.0999
same,Z-AUC,[1]; measured here: PEO4 Z-AUC,-0.27
same,Potency,[2]; parasite line B,10 µM (active)
COc1cc2c(Nc3ccc(Br)cc3F)ncnc2cc1OCC1CCN(C)CC1,Z-AUC,[1],0.231 (inactive)
same,Z-AUC,[1]; [4],0.081
same,Z-AUC,[1]; measured here: PEO4 Z-AUC,-0.0991
same,Potency,[2]; parasite line A,1.78 µM (active)
same,Potency,[2]; parasite line B,1 µM (active)
same,Potency,3D7,2.51 µM (active)
OC(Cn1cncn1)(Cn1cncn1)c1ccc(F)cc1F,Z-AUC,[1],-0.0807 (inactive)
same,Z-AUC,[1]; [4],0.99
same,Z-AUC,[1]; measured here: PEO4 Z-AUC,1.12
same,z-score,[3]; [7],0.751
same,z-score,[3]; [8],0.906
same,z-score,[3]; [9],-0.107
same,"activity, negative = inhibition",[2]; [5],5.43% (inactive)
same,Potency,3D7,inactive
O=C(O)c1cn(C2CC2)c2cc(N3CCNCC3)c(F)cc2c1=O,Z-AUC,[1],0.135 (inactive)
same,Z-AUC,[1]; [4],0.154
same,Z-AUC,[1]; measured here: PEO4 Z-AUC,0.682
same,z-score,[3]; [7],1.77
same,z-score,[3]; [8],0.661
same,z-score,[3]; [9],1.11
same,"activity, negative = inhibition",[2]; [11],-28.9% (inactive)
same,Potency,3D7,inactive
C1CCC(C(CC2CCCCN2)C2CCCCC2)CC1 (centres undefined),Z-AUC,[1],-0.764 (inactive)
same,Z-AUC,[1]; [4],-0.095
same,Z-AUC,[1]; measured here: PEO4 Z-AUC,-0.0366
same,Potency,[2]; parasite line B,8.91 µM (active)
same,Potency,3D7,7.94 µM (active)
CCOC(=O)[C@H](CCc1ccccc1)N[C@H]1CS[C@H](c2cccs2)CN(CC(=O)O)C1=O,Z-AUC,[1],-0.655 (inactive)
same,Z-AUC,[1]; [4],-0.787
same,Z-AUC,[1]; measured here: PEO4 Z-AUC,-0.726
same,"activity, negative = inhibition",[2]; [5],-33.7% (inactive)
same,Potency,3D7,inactive
